Neddyl block: cullin neddylation inhibition; 360,000 compounds, 0.58% hits; AID 651699; TR-FRET cullin neddylation, biochemical; inhibition, % at 25 µM; in the data active means inhibition above about 36%
DAGLB inhibitor: diacylglycerol lipase beta (human) inhibition. HEK293T DAGLB membrane lysate, EnzChek fluorogenic substrate. 340,000 compounds, 0.059% hits. Q8NCG7. AID 504411. inhibition, % at 5.17 µM; in the data active means inhibition above about 34%
sPLA2-III inh: Inhibits HGIII-sPLA2 liposome hydrolysis, primary screen. AID 743126. Q9NZ20. QFRET BODIPY PC-A2 liposome hydrolysis, fluorescence. 370,000 compounds, 0.56% hits. inhibition, % at 12.2 µM;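 active means inhibition above mean plus 3 SD of compounds lying within the high and low control bounds, cut at about 19% in these data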
ARNT-TACC3 inh: disrupts binding between human ARNT and TACC3. Q9Y6A5. AlphaScreen His-ARNT PAS-B/GST-TACC3 binding, luminescence; TACC3 fragment carries E629A point mutation. inhibition, % at 9.99 µM. 390,000 compounds, 0.66% hits;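 active means mean inhibition of replicates at least 50% and at least half of replicates each reaching 50%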
NadD block: NadD (S. aureus) enzyme inhibition. purified NadD enzyme, colorimetric absorbance read-out. 360,000 compounds, 0.78% hits. inhibition, % at 20 µM; in the data active means inhibition above about 26%
Neddyl inh conf: cullin neddylation inhibition, confirmation; AID 652217; 1,800 compounds, 13% hits; calls only at 25 µM; TR-FRET cullin neddylation biochemical assay; shares compounds with Neddyl block; in the data active means inhibition above about 40%;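 further: neddylation substrate is the cullin 1 ring ligase complex with SKP2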
Hits are given with their value; i = inactive; nt = no result shown; + = active, no number. Hits are enriched below; roughly 2% of the tested compounds scored in any of these assays.

SMILES	Neddyl block	DAGLB inhibitor	sPLA2-III inh	ARNT-TACC3 inh	NadD block	Neddyl inh conf
CC(C)NC(=O)Nc1ccc2c(c1)CC(=O)N([C@@H](C)CO)C[C@H](C)[C@@H](CN(C)S(=O)(=O)c1cccs1)O2	nt	nt	nt	i	nt	nt
O=C(C[C@H]1CC[C@@H](NC(=O)C2CC2)[C@@H](CO)O1)NCC1CC1	nt	nt	nt	i	nt	nt
CCOC(=O)N1CCN(S(=O)(=O)c2ccc3c4c(cccc24)C(=O)N3)CC1	52.3	i	i	i	i	+
N#Cc1ccc(NC(=O)c2cc(=O)c3ccccc3o2)cc1	41	i	i	i	i	i
O=C(C[C@H]1C[C@H](C(=O)N2CCOCC2)[C@@]2(CCC3CCCC3)c3[nH]c4cc(-c5ccco5)ccc4c3CCN2C1=O)NCCc1ccccn1	nt	i	i	i	i	nt
CC1CCc2c(sc3ncnc(SCC(=O)Nc4ccc(C(=O)O)cc4)c23)C1 (configuration not stated)	i	i	i	i	i	nt
c1cn2c(Nc3ccc4c(c3)OCCO4)c(-c3ccc(N4CCOCC4)cc3)nc2cn1	38.0	i	i	i	i	i
Cc1cc(Cl)ccc1NC(=O)C(=O)N/N=C/c1ccc2c(c1)OCO2	42.9	i	i	i	i	i
COc1cccc(OCc2cc(C3Nc4ccccc4C(=O)N3Cc3ccco3)ccc2OC)c1 (configuration not stated)	i	i	i	i	31	nt
O=C(Nc1nnc(SCc2ccc(F)cc2)s1)c1cccnc1Cl	i	i	i	i	i	nt
CCS(=O)(=O)NCC[C@@H]1CC[C@@H](NC(=O)C2CCC2)[C@@H](CO)O1	nt	nt	nt	i	nt	nt
COc1ccccc1S(=O)(=O)N[C@H]1CC[C@H](CCNC(=O)C2CC2)O[C@@H]1CO	nt	nt	nt	i	nt	nt
COc1ccc(NC(=O)C2CCCN(c3cnccn3)C2)cc1 (configuration not stated)	i	i	i	i	i	nt
O=c1oc2cccnc2n1CCS(=O)(=O)c1ccc(F)cc1	38	i	i	i	i	i
COc1ccc(NS(=O)(=O)c2cccc(C(=O)N/N=C/c3ccc(O)cc3)c2)cc1	43	i	i	i	i	i
CN(C)C(=O)NC1c2ccccc2-c2ccccc21	i	i	i	i	i	nt
C[C@H](CO)N1C[C@H](C)[C@H](CN(C)Cc2ccc(C(=O)Nc3ccccc3N)cc2)Oc2c(NS(=O)(=O)c3cccs3)cccc2C1=O	nt	nt	nt	i	nt	nt
CCCC(C(=O)NCCC(C)C)N(Cc1ccccc1)C(=O)c1snc(C(N)=O)c1N (configuration not stated)	40	i	i	i	i	i
COC(=O)c1cc(NC(=O)c2c(-c3ccccc3)noc2C)ccc1N1CCOCC1	38	i	i	i	i	i
COc1ccccc1OCC(=O)Nc1cccc(-c2nnc(-c3ccco3)o2)c1	i	i	i	i	i	nt
COC(=O)C1=C(C)N=C2SC(C#N)=C(N)N2C1c1ccc(OCc2ccccc2)cc1 (configuration not stated)	41.9	i	i	i	i	i
Cc1cc(C(=O)Nc2cccc3c2O[C@@H](CN(C)S(=O)(=O)c2ccccc2)[C@@H](C)CN([C@@H](C)CO)C3=O)n(C)n1	nt	nt	nt	i	nt	nt
COc1cc(-n2nc(C)c3c2OC(N)=C(C#N)C3c2ccccc2)c(Cl)c(Br)c1O (configuration not stated)	i	i	i	33	i	nt
COc1cc2c(cc1OC)-c1cc(Nc3ccccc3)nc(=O)n1CC2	i	i	i	i	i	nt
CN(C)CC(=O)Nc1ccc2c(c1)[C@@H]1C[C@H](CC(=O)N(C)C)O[C@@H](CO)[C@@H]1O2	nt	nt	nt	i	nt	nt

Bioassay records from PubChem.
